From PubChem BioAssay (Tox21)
Several values for one entry are separate records, joined by “and”; a condition that tells them apart may be missing. Equal entries are not always repeated. The source holds several records for some structures; these can differ, active in one and inactive in another. Activity calls are given as the source filed them. Unless noted, calls come from the whole dose curve; as a rule, active = well fitted curve in the direction sought with a large enough effect in the repeat runs; inconclusive = weak or mixed curves; inactive = no such curve, though single readings can be large; an effect the other way counts as inactive or inconclusive.

Legend:
[1] = qHTS assay to identify small molecule antagonists of the glucocorticoid receptor (GR) signaling pathway - cell viability counter screen (AID 720693); note: nearly all actives have a fitted effect of over 55% in size
[2] = qHTS assay for identifying genotoxic compounds that show differential cytotoxicity against isogenic chicken DT40 cell lines with known DNA damage response pathways - Rev3 mutant cell line (AID 743014); note: nearly all actives have a fitted effect of over 55% in size; note: potency is the fitted concentration of half-maximal effect
[3] = qHTS assay for identifying genotoxic compounds that show differential cytotoxicity against isogenic chicken DT40 cell lines with known DNA damage response pathways - Rad54/Ku70 mutant cell line (AID 743015); note: nearly all actives have a fitted effect of over 60% in size; note: potency is the fitted concentration of half-maximal effect
[4] = qHTS assay to identify small molecule antagonists of the androgen receptor (AR) signaling pathway - cell viability counter screen (AID 743033; note: nearly all actives have a fitted effect of over 45% in size; note: potency is the fitted concentration of half-maximal effect)
[5] = qHTS assay to identify small molecule antagonists of the androgen receptor (AR) signaling pathway using the MDA cell line - cell viability counter screen (AID 743041; note: nearly all actives have a fitted effect of over 45% in size)
How it was run: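 R1881-driven MDA-kb2 AR-luc cells, 3,000/well, were dosed with library compounds for 16 h; cell health came from CellTiter-Fluor fluorescence in the reporter wells.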

[6] = qHTS assay to identify small molecule antagonists of the thyroid receptor (TR) signaling pathway - cell viability counter screen (AID 743064); note: nearly all actives have a fitted effect of over 50% in size; note: potency is the fitted concentration of half-maximal effect
How it was run: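 GH3.TRE-Luc rat pituitary cells carrying a TRE-luciferase reporter were treated with compound plus 1 nM T3 (final) for 23.5 h at 37 °C. Viability was then read in the same wells by CellTiter-Fluor fluorescence after a further 30 min.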

[7] = qHTS assay to identify small molecule antagonists of the thyroid receptor (TR) signaling pathway (AID 743065); note: nearly all actives have a fitted effect of over 55% in size; note: potency is the fitted concentration of half-maximal effect
How it was run: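 Antagonism measured as loss of luciferase signal in GH3 cells stably carrying a TRE-luciferase reporter, co-treated with compound and T3 (1 nM final) for 23.5 h at 37 C. Viability was read in the same well by CellTiter-Fluor.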

[8] = tested on: thyroid hormone receptor (rat, GH3 cells); assay: qHTS assay to identify small molecule agonists of the thyroid receptor (TR) signaling pathway (AID 743066; calls by dose curve)
[9] = qHTS assay to identify small molecule antagonists of the estrogen receptor alpha (ER-alpha) signaling pathway - cell viability counter screen (AID 743074; calls by dose curve;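 note: HEK293 cells carrying ER-alpha-UAS-bla reporter stimulated with 17beta-estradiol; nearly all actives have a fitted effect of over 45% in size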)
[10] = qHTS assay to identify small molecule antagonists of the estrogen receptor alpha (ER-alpha) signaling pathway using the BG1 cell line - cell viability counter screen (AID 743081);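 note: compound given together with 17beta-estradiol as the ER stimulus; series mostly up to about 70 µM; nearly all actives have a fitted effect of over 45% in size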
Aromatase (Homo sapiens) = Aromatase (Homo sapiens) (UniProt P11511); assay: qHTS assay to identify aromatase inhibitors (AID 743083); note: nearly all actives have a fitted effect of over 55% in size; note: potency is the fitted concentration of half-maximal effect
[11] = target: Estrogen receptor (Homo sapiens) (UniProt P03372); assay: qHTS assay to identify small molecule antagonists of the estrogen receptor alpha (ER-alpha) signaling pathway (AID 743069; active = well fitted curve in the direction sought with a large enough effect in the signal ratio in the repeat runs, not every such curve was filed as active; inconclusive = weak or mixed curves, or effect the other way; inactive = no such curve, though single readings can be large or run the other way; the % refers to the signal ratio; note: potency is the fitted concentration of half-maximal effect)
How it was run: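 Compound effects are measured against 17beta-estradiol stimulation in HEK293 cells with a UAS-controlled beta-lactamase reporter for ER-alpha. Exposure lasts 18 hr at 37C; LiveBLAzer B/G FRET substrate follows for 2 hr at room temperature.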

[12] = target: Estrogen receptor (Homo sapiens) (UniProt P03372); assay: qHTS assay to identify small molecule agonists of the estrogen receptor alpha (ER-alpha) signaling pathway (AID 743075; calls by dose curve; note: potency is the fitted concentration of half-maximal effect)
[13] = target: Estrogen receptor (Homo sapiens) (UniProt P03372); assay: qHTS assay to identify small molecule agonists of the estrogen receptor alpha (ER-alpha) signaling pathway using the BG1 cell line (AID 743079); note: nearly all actives have a fitted effect of over 20% in size; note: potency is the fitted concentration of half-maximal effect
[14] = qHTS assay to identify small molecule antagonists of the estrogen receptor alpha (ER-alpha) signaling pathway using the BG1 cell line (AID 743080; calls by dose curve;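 note: BG1 cells stimulated with 17beta-estradiol alongside compound; nearly all actives have a fitted effect of over 25% in size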; note: potency is the fitted concentration of half-maximal effect)
How it was run: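 Luminescence from a 4×ERE-luciferase reporter in BG1-Luc-4E2 cells served as read-out. Cells, pre-cultured 5 days in stripped-serum phenol-red-free medium, were exposed to compound with 17beta-estradiol co-stimulation for 21.5 h at 37 C.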

[15] = target: Androgen receptor (Homo sapiens) (UniProt P10275); assay: qHTS assay to identify small molecule agonists of the androgen receptor (AR) signaling pathway using the MDA cell line (AID 743040; note: nearly all actives have a fitted effect of over 20% in size)
How it was run: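 After a 5 h incubation at 37C and 0% CO2, MDA-kb2 reporter cells were dosed with compounds in DMSO and kept 16 h under the same conditions. Luciferase activity was then read as luminescence with ONE-Glo.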

[16] = target: Androgen receptor (Homo sapiens) (UniProt P10275); assay: qHTS assay to identify small molecule antagonists of the androgen receptor (AR) signaling pathway using the MDA cell line (AID 743042; note: nearly all actives have a fitted effect of over 55% in size; note: potency is the fitted concentration of half-maximal effect)
How it was run: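 Antagonist mode: compounds plus R1881 agonist added to MDA-kb2 AR-luc cells, incubated 16 h at 37C. Luciferase reporter luminescence quantified, with multiplexed CellTiter-Fluor readout for cell viability.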

[17] = qHTS assay for identifying genotoxic compounds that show differential cytotoxicity against isogenic chicken DT40 cell lines with known DNA damage response pathways - wild type cell line (AID 743012); note: nearly all actives have a fitted effect of over 60% in size; note: potency is the fitted concentration of half-maximal effect
How it was run: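 First, wild type DT40 cells were plated at 300 per well and equilibrated about 0.5 h at 37 C/5% CO2. Next, compounds in DMSO were added and exposure lasted 40 h. Finally, CellTiter-Glo was added for 30 min at room temperature and luminescence recorded.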

Measured: Potency

Androgen receptor (Homo sapiens), sequence (P10275 whole entry, looked up): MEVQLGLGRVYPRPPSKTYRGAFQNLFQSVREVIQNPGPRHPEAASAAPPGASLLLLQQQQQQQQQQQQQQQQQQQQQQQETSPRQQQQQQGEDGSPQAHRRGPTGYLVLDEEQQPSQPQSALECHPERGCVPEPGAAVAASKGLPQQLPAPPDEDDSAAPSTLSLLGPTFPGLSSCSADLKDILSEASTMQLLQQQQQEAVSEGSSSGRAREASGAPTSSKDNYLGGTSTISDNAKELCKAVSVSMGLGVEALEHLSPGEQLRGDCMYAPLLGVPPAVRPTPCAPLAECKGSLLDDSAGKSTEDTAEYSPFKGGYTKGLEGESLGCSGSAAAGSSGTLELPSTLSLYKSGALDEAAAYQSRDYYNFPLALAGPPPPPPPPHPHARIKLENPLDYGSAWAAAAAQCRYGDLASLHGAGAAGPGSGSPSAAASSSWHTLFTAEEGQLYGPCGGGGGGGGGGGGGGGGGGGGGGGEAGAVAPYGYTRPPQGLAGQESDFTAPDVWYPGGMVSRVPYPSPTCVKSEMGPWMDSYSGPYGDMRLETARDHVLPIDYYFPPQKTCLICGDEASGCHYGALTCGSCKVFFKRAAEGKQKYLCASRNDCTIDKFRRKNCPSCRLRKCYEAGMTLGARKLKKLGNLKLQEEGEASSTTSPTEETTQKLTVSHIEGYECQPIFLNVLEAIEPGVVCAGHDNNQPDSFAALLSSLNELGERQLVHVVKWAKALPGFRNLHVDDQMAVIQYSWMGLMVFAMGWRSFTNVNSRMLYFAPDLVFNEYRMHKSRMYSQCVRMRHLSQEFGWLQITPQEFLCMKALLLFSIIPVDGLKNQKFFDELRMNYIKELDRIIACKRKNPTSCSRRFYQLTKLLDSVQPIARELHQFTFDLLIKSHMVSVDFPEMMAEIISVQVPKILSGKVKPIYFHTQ
Aromatase (Homo sapiens), sequence (P11511 whole entry, looked up): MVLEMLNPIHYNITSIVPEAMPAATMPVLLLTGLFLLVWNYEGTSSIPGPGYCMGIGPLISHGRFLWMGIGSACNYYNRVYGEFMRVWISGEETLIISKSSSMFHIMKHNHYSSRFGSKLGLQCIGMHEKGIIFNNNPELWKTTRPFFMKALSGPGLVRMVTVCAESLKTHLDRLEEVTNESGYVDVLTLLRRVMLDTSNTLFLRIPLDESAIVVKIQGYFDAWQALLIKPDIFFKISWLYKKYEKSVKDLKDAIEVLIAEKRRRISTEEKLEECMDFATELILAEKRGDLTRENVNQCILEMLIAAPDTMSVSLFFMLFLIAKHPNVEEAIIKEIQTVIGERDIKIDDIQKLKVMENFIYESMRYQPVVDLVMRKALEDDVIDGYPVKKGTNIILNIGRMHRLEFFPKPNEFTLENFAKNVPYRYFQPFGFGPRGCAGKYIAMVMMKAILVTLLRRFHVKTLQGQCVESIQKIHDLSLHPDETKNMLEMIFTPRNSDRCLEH
Estrogen receptor (Homo sapiens), sequence (P03372 whole entry, looked up): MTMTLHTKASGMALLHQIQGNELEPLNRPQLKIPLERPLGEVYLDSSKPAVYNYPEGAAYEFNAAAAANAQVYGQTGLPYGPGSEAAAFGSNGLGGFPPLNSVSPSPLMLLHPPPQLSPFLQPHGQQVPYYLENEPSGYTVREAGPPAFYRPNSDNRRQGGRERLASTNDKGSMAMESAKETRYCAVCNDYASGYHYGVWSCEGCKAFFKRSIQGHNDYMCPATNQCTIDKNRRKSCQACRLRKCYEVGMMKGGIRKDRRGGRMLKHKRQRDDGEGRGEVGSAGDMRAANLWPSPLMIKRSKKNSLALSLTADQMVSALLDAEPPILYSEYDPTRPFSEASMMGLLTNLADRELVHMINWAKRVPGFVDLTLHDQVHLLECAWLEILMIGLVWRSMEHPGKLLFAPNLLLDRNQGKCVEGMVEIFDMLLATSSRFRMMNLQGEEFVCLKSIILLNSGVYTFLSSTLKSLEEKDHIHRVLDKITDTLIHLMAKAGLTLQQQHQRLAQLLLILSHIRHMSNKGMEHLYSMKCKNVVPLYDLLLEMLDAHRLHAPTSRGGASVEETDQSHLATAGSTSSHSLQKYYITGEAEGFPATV

C=COC(C)=O
not listed: [11] | [12] | [13] | [14] | [15] | [16] | [17]
inactive: all other assays above

CCOc1ccc(C(C)(C)COCc2cccc(Oc3ccccc3)c2)cc1
not listed: [5] | [15] | [16] | [17]
inactive: all other assays above

Brc1ccc(Oc2ccccc2)cc1
not listed: [3] | [15] | [16] | [17]
inactive: all other assays above

CC(C)(CCl)C(=O)Cl
inactive: [1] | [3] | [4] | [6] | [7] | [8] | [9] | [10] | Aromatase (Homo sapiens)

CCCC(=O)Cl
not listed: [2] | [7] | [15] | [16] | [17]
inactive: all other assays above

[CH3][Sn]([CH3])([Cl])[Cl]
inactive: [1] | [4] | [5] | [8] | [9] | [10] | Aromatase (Homo sapiens)
55.4 µM (active) and inactive: [6]
active: [2] 62.1 µM and 27.3 µM | [3] 48.6 µM

N#C/C(N)=C(/N)C#N
not listed: [2] | [5] | [7] | [15] | [16] | [17]
inactive: all other assays above

CCCN(CCC)c1c([N+](=O)[O-])cc(S(C)(=O)=O)cc1[N+](=O)[O-]
not listed: [3] | [6] | [11] | [13] | [15] | [16] | [17]
inactive: all other assays above

O=NN1CCNCC1
not listed: [7] | [15] | [16] | [17]
inactive: all other assays above

O=C(CBr)c1ccccc1
active: [2] 61.5 µM | [13] 54.8 µM
not listed: [3] | [15] | [16] | [17]
inactive: all other assays above

CCc1ccc(C(=O)NN(C(=O)c2cc(C)cc(C)c2)C(C)(C)C)cc1
active: [2] 27.3 µM | [3] 27.3 µM | [6] 1.54 µM
not listed: [5] | [11] | [15] | [16] | [17]
inactive: all other assays above

C=CC(=O)NCNC(=O)C=C
inactive: [1] | [15] | [5] | [16] | [7] | [8] | [12] | Aromatase (Homo sapiens)
active: [3] 61 µM

CCC(Br)(CC)C(=O)NC(N)=O
active: [2] 54.5 µM
not listed: [11] | [12] | [13] | [14] | [15] | [16] | [17]
inactive: all other assays above

C=CCCl
active: [12] 57.6 µM [activator] | [13] 32.1 µM
not listed: [2] | [7] | [15] | [16] | [17]
inactive: all other assays above

CC1(C)CCC(Cc2ccc(Cl)cc2)C1(O)Cn1cncn1 (stereo not given)
inactive: [8] | [9] | [12] | [10]
active: [2] 15.4 µM | [3] 27.3 µM | [7] 61.1 µM | [11] 61.6 µM [inconclusive] | [14] 61.1 µM | Aromatase (Homo sapiens) 30.6 µM

O=C(Nc1ccccc1)Nc1ccnc(Cl)c1
inactive: [15] | [8] | [9] | [12] | [10]
active: [17] 17.2 µM | [2] 15.4 µM | [3] 13.7 µM | [4] 38.9 µM | [16] 30.6 µM | [7] 27.3 µM | [11] 13.8 µM [inconclusive] | Aromatase (Homo sapiens) 54.5 µM

NC(=O)C(Cl)(Cl)Cl
active: [13] 68.9 µM
not listed: [1] | [5] | [7] | [8] | [15] | [16]
inactive: all other assays above

O=C1C(=O)c2cccc3cccc1c23
inactive: [5] | [6] | [8] | [11] | [12] | [13] | [14] | Aromatase (Homo sapiens)
active: [17] 2.73 µM | [2] 1.72 µM | [3] 2.43 µM

CO/N=C(/C(=O)OC)c1ccccc1COc1ccccc1C
inactive: [15] | [6] | [8] | [13] | [10]
active: [17] 0.611 µM | [2] 0.969 µM | [3] 0.864 µM | [4] 6.92 µM | [16] 27.3 µM | [7] 3.06 µM
